HTT aggregate = inhibitors of mutant huntingtin aggregate formation in PC12 cells; PC12 HttQ103-GFP aggregates, Acumen cytometry, 40 h; Potency, µM (doses to about 46.1 µM), for inactives: top-dose activity change, negative = inhibition, usual class: inhibitors; actives 1.1% (n = 220,000); AID 1688; note: potency is the fitted concentration of half-maximal effect; % is set by controls: 0 for no effect and ±100 for the full control effect; nearly all actives have a fitted effect of over 60% in size
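Using laser scanning cytometry, GFP-positive aggregates were counted after lysis of PC12 cells induced with 100 nM tebufenozide to express HTT exon 1 Q103–GFP. Compounds were tested in titration.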
HPGD inh = inhibitors of human 15-hydroxyprostaglandin dehydrogenase (HPGD); Potency, µM, for the others: top-dose activity change, negative = inhibition, actives largely listed as inhibitors; actives 4.3% (n = 150,000); P15428; purified HPGD, NADH fluorescence kinetic, PGE2 substrate; active = well fitted inhibition curve with a large enough effect, not every such curve was filed as active; inconclusive = small, poorly fitted or top-dose-only effect, or another doubt; inactive = no such curve, though single readings can be large or run the other way; note: potency is the fitted concentration of half-maximal effect; % is set by controls: 0 for no effect and ±100 for the full control effect
Target sequence (P15428 whole entry, looked up): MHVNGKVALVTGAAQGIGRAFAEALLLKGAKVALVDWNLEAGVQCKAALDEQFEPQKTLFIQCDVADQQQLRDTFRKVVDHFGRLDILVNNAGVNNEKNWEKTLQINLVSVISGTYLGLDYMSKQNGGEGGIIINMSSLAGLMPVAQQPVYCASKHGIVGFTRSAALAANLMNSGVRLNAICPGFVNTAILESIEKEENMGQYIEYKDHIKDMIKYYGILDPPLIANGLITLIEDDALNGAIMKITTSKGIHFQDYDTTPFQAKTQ
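NADH formation kinetics: reaction with 30 uM PGE2 and 1 mM NAD+ (final), 20 nM enzyme, Tris-HCl pH 8 with Tween 20, after 15 min compound preincubation at room temperature. Fluorescence change, last versus first of five reads.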
HTT ATP protect = Huntington cell model cytoprotection by ATP luminescence; PC12 HTT-Q103 induced, cytoprotection, ATP luminescence, 40 h; Potency, µM (top dose mostly 56.4 µM), inactives show cytoprotection (ATP increase), most hits filed as activators; actives 0.14% (n = 230,000); AID 1471; note: potency is the fitted concentration of half-maximal effect; % of control where 0% means no effect; nearly all actives have a fitted effect of over 45% in size
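PC12 cells with ecdysone-inducible HTT exon 1 Q103-GFP, induced with 100 nM tebufenozide and co-treated with library compounds in a dose series (1536-well, 1500 cells/well). Cytoprotection read as ATP content by ATPlite luminescence.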
GoLoco inh red = blocks human Gai1 binding to RGS12 GoLoco peptide, red readout. Potency, µM (top dose mostly 61.6 µM), for inactives: top-dose activity, negative = inhibition, hits mostly inhibitors. Gai1:RGS12 GoLoco peptide FP, rhodamine, 10 min. actives 0.44% (n = 230,000). AID 880; active = well fitted inhibition curve with a large enough effect, not every such curve was filed as active; inactive = no such curve, though single readings can be large or run the other way; note: potency is the fitted concentration of half-maximal effect; % is set by controls: 0 for no effect and ±100 for the full control effect; nearly all actives have a fitted effect of over 30% in size
ALDH1A1 block = inhibitors of human aldehyde dehydrogenase 1A1. actives 7.3% (n = 220,000). Potency, µM (doses to about 75.3 µM), without a hit: at the highest dose activity, negative = inhibition, usual class: inhibitors. P00352. Purified ALDH1A1, NADH fluorescence, propionaldehyde substrate; active = well fitted inhibition curve with a large enough effect, not every such curve was filed as active; inconclusive = small, poorly fitted or top-dose-only effect, or another doubt; inactive = no such curve, though single readings can be large or run the other way;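 note: potency is the fitted concentration of half-maximal effect; plate controls were no enzyme wells and a reference inhibitor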
Target sequence (P00352 whole entry, looked up): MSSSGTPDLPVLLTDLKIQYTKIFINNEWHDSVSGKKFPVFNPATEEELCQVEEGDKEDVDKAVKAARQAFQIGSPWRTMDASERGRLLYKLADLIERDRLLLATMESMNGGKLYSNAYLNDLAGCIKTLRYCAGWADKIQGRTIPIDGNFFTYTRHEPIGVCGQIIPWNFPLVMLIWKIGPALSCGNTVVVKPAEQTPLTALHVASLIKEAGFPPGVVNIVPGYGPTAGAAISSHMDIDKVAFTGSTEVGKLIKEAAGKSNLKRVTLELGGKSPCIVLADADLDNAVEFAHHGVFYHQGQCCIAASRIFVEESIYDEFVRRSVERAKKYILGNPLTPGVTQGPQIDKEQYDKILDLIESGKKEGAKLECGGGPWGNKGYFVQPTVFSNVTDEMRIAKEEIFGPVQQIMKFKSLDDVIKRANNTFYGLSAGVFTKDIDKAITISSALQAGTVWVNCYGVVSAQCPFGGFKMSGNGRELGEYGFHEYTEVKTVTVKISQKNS
PNC inhibitor = inhibitors of perinucleolar compartment assembly. actives 3.1% (n = 140,000). activity change (PNC), negative = inhibition, % at 10 µM. PC3M PTB-GFP, PNC prevalence imaging, 16 h; active compounds read low. AID 2417;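 active = readout at or below -70, meaning at least 70% loss of cells showing the perinucleolar compartment, a nuclear body marking cancer cells; inconclusive = readout between -30 and a set limit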;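 note: plate controls were DMSO wells for no effect and camptothecin positive control wells for full effect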
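PC3M cells stably expressing PTB-GFP, 750–1000 cells/well, treated 16 h at 37 °C with compound (23 nl of library stock), in duplicate. After paraformaldehyde fixation and Hoechst stain, imaged at 20x; PNC prevalence scored by image analysis.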
* = called active by the depositor; ? = inconclusive; · = no result shown; [ ] = dose if it differs, or a comment. Compounds with a hit are over-represented: about 11% of the library has one in this group of screens. Unless noted, calls come from the whole dose curve; as a rule, active = well fitted curve in the direction sought with a large enough effect; inconclusive = small, poorly fitted or top-dose-only effect, or another doubt; inactive = no such curve, though single readings can be large; an effect the other way counts as inactive or inconclusive.

SMILES	HTT aggregate	HPGD inh	HTT ATP protect	GoLoco inh red	ALDH1A1 block	PNC inhibitor
O=C(c1nc2ccccn2c1CN1CCCC(c2nc3ccccc3o2)C1)N1CCCC1 (configuration not stated)	5%[9.22 µM]	·	-8%[10 µM]	16%	-6%	·
COCCNc1nc(-c2cc(-c3ccc(Cl)cc3)on2)cc(C(C)C)n1	-23%[9.22 µM]	·	-5%[10 µM]	1%	·	·
CCOc1ccc(OCc2cccc(C(=O)N3CCCCCC3)c2)cc1	-21%	·	·	12%	35µM*	·
Cc1oc(-c2ccccc2Cl)nc1CSCC(=O)NC1CCCC1	11%[9.22 µM]	-23%	-22%	3%	14µM*	26
Cc1ccc(-c2nc(CN3CCCCC3CCN3CCCC3=O)c(C)o2)o1 (configuration not stated)	24%[9.22 µM]	·	4µM*	23%	2%	·
COc1ccc(OC)c(C2C3=C(N=C4SCC(=O)N42)c2ccccc2CC3)c1 (configuration not stated)	11%[9.22 µM]	22µM*	21%	140%	?	?
CCOC(=O)N1CCC(NC(=O)c2cnn3c2NC(c2ccco2)CC3C(F)(F)F)CC1 (configuration not stated)	-10%	-9%	-2%[0.074 µM]	198%	?	10
NC(=O)C1(N2CCCCC2)CCN(C(=O)CSc2nc(C(F)(F)F)cc(=O)[nH]2)CC1	-12%	-4%	-7%[0.074 µM]	15%	11%	-17
CCOC(=O)C1CSC(Cc2ccc(OCc3ccc([N+](=O)[O-])cc3)cc2)N1 (configuration not stated)	·	-23%	-86%	-1%	5%	·
CCN(CC)c1ccc(C=C2C(=O)OC(C)(C(C)(C)C)OC2=O)cc1 (configuration not stated)	0%	-12%	28%	8%	1%	96
COc1ccccc1NC(=O)c1ccc(NC(=O)CSc2nnnn2C)cc1	15%	-26%	-12%[10 µM]	-29%	0.79µM*	22
CN1CCN(C(=O)/C(=C\c2ccccc2)c2ccccc2)CC1	25%	18µM*	8%	6%	10%	8
OCC1(Cc2ccccc2)CCCN(Cc2ccc(-c3ccco3)cc2)C1 (configuration not stated)	-11%[9.22 µM]	·	-8%[10 µM]	34%	25µM*	·
COc1ccc(N2COC3c4cccc5cccc(c45)C32)cc1 (configuration not stated)	?	-20%	27%[1.9 µM]	-3%	19µM*	11
COc1ccc(S(=O)(=O)N(C)c2ccc(C(=O)NC3CCCC3)cc2)cc1	6%	·	?	1%	-8%	·
O=C(c1ccccc1)N1CCN(c2ccc(Cl)cc2)CC1	0%[9.22 µM]	-28%	-12%	-1%	14µM*	-9
CC(=O)c1ccc(/C=C/c2nc3ccccc3n2C)o1	-20%[9.22 µM]	·	-29%[10 µM]	-5%	·	·
C=C1CC[C@H](O)C/C1=C/C=C1\CCC[C@]2(C)[C@@H]([C@H](C)CCCC(C)(C)O)CC[C@@H]12	-21%	-4%	?	0%	8%	·
CCN(CC)S(=O)(=O)c1ccc(C(=O)NCc2ccc3c(c2)cc(C)n3C)cc1	-6%	-11%	-11%[10 µM]	-4%	?	-10
Cc1[nH]nc(Nc2ccccc2)c1[N+](=O)[O-]	-8%	-28%	3%	3%	-3%	44
C/C(=N\NS(=O)(=O)c1ccc(C)c([N+](=O)[O-])c1)c1ccc2c(c1)OCO2	0%	·	-33%	1%	22µM*	·
CC(C)CNC(=O)C1CCN(Cc2ccc(OCc3ccccc3)cc2)CC1	22%	1%	13%[10 µM]	10%	3%	35
COCc1ccc(O)c2ncccc12	11µM*	-12%	-73%[10 µM]	9%	3%	-20
S=c1[nH]nc(-c2ccco2)n1/N=C/c1cccc(Cl)c1Cl	5%	2µM*	-9%[10 µM]	-2%	-4%	46
CCOc1ccc(NC(=S)Nc2ccc(OC(F)(F)F)cc2)cc1	-19%	-9%	10%[10 µM]	5%	-8%	38
SMILES	HTT aggregate	HPGD inh	HTT ATP protect	GoLoco inh red	ALDH1A1 block	PNC inhibitor
COc1ccccc1CN1CC(C(=O)N2CCN(c3ccc(F)cc3)CC2)CC1=O (configuration not stated)	4%	-12%	-11%[10 µM]	-26%	?	-99*
O=C1C[C@@H]2CCN3C(=O)CCC[C@@H]([C@H]23)[C@@H]1Cc1ccccc1	·	-1%	-9%	-4%[88.7 µM]	16µM*	·
N#CC(c1ccccc1)c1ccc(C(=O)c2ccc(F)cc2)cc1 (configuration not stated)	?	?	-57%	-6%	20µM*	36
CC(Sc1ccc2ccccc2c1)C(=O)NC(N)=O (configuration not stated)	-16%	·	-19%	3%	-11%	·
Cc1[nH][nH]c(=O)c1[C@@H](c1ccccc1[N+](=O)[O-])C(C#N)C#N	3%[9.22 µM]	·	15%[10 µM]	-3%	25µM*	·
O=C(Nc1cccc(F)c1)c1ccc(Cn2cc([N+](=O)[O-])cn2)o1	?	·	-24%	11%	?	·
CCN(CC)S(=O)(=O)c1ccc(N2CCOCC2)c(NC(=O)c2ccc3ccccc3c2)c1	-6%	?	1%[0.074 µM]	22%	?	-8
CN1CCCC1CCNS(=O)(=O)c1ccc(Br)cc1 (configuration not stated)	9%	-2%	2%[10 µM]	-2%	3%	-109*
Cc1ccc(NC(=O)NC(=O)N(C(C)C)S(=O)(=O)c2ccc(C)cc2)cc1	-8%	·	·	-3%	-8%	·
COc1ccc(-n2c(=S)[nH]c3cc(C(=O)NCCCN4CCCC4=O)ccc3c2=O)c(OC)c1	9%	-16%	4%	1%	14µM*	-26
O=C(O)c1ccc(-n2c(-c3ccc(Br)cc3)n[nH]c2=S)cc1	21%	?	-16%	-5%	28µM*	?
O=C(O)c1ccccc1C(c1ccc(O)cc1)c1ccc(O)cc1	·	3%	-13%	-2%	28µM*	·
CC(C)(C)c1cc(C(=O)/C=C/c2ccc(C(=O)O)cc2)cc(C(C)(C)C)c1	·	-19%	2.5µM*	-6%	6%	·
COc1ccc2c(C)cc(SCC(=O)N3CCOCC3)nc2c1	-7%	-22%	-24%	40%	22µM*	20
COCC(=O)N1CCC2(CCN(Cc3ccccc3OC)CC2)CC1	·	1%	13%	4%	9%	·
Cc1ccc(CNC(=O)CCNS(=O)(=O)c2ccc(C)cc2)cc1	-11%	-7%	-2%[10 µM]	-4%	14µM*	5
Cc1ccc(S(=O)(=O)N/N=C/c2ccc(O)c(O)c2)cc1[N+](=O)[O-]	-17%	·	-27%	-11%	?	·
O=S(=O)(NCCSc1ccccc1)c1ccc2c(c1)OCCO2	-30%	-17%	14%	2%	0.56µM*	42
CC1CC(=O)C2=C(C1)OC(N)=C(C#N)C2c1coc2ccccc2c1=O (configuration not stated)	7%	-7%	9%[1.9 µM]	9%	18µM*	8
